# Laboratory results: paper PMC7862700, “An all-to-all approach to the identification of sequence-specific readers for epigenetic DNA modifications on cytosine”
# Assays:
# Test in all cases: DAPPL (digital affinity profiling via proximity ligation, sequencing); 10 mM Tris-HCl pH 7.5, 50 mM NaCl, 1 mM DTT, 4% glycerol, room temperature, 30 min; GST-TFs on glutathione beads, 16-mer random dsDNA library, 0.1% formaldehyde crosslink after washing; high values mean tight binding
# [1] = target: T1, FLI1 (Homo sapiens, UniProt Q01543 1-452); conditions: protein: recombinant; tags: N-terminal GST; dsDNA, one strand shown
# T1 sequence: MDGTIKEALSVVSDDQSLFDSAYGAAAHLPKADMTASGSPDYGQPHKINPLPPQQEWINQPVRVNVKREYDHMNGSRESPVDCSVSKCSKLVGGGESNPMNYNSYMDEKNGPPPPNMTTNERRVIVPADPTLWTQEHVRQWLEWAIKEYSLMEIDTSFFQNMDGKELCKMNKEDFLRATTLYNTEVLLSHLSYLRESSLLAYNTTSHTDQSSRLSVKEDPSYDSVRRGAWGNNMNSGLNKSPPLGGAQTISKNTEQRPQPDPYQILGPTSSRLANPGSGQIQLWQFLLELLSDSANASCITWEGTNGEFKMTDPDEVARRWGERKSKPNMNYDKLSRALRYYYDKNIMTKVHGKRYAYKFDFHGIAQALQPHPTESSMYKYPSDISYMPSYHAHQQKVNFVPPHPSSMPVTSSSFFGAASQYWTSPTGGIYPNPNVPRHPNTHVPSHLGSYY
# Summary of the method: (§1)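 Binding signal is defined as a hexamer's read frequency for one factor over its frequency for the tag-only sample. To obtain reads, GST-fused human transcription factors were expressed in yeast, captured on glutathione beads, barcoded with DNA and pooled with that sample. Pools met 200 nmole of a 16-mer random double-stranded DNA library in Tris/NaCl/DTT/glycerol buffer for 30 min at room temperature before washing, 0.1% formaldehyde crosslinking, proximity ligation (BsaI/T4 ligase, 1 h, 37 °C), PCR and Illumina NextSeq500 sequencing.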
# [2] = target: T2, ELK1 (Homo sapiens, UniProt P19419 1-428); conditions: protein: recombinant; tags: N-terminal GST; dsDNA, one strand shown
# T2 sequence: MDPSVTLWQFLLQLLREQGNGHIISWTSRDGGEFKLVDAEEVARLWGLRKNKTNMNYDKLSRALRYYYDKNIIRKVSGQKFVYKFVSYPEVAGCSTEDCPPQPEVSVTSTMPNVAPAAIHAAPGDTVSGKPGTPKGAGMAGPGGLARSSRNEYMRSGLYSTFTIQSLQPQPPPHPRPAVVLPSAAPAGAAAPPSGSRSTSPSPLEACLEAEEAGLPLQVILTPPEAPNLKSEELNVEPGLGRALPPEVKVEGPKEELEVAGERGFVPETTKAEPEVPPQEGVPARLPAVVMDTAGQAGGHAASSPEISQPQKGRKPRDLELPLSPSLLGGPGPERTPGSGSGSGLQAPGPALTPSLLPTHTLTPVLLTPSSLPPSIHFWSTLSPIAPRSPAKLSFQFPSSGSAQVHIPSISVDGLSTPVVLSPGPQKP
# Summary of the method: as §1
# [3] = target: T3, GABPA (Homo sapiens, UniProt Q06546 1-454); conditions: protein: recombinant; tags: N-terminal GST; dsDNA, one strand shown
# T3 sequence: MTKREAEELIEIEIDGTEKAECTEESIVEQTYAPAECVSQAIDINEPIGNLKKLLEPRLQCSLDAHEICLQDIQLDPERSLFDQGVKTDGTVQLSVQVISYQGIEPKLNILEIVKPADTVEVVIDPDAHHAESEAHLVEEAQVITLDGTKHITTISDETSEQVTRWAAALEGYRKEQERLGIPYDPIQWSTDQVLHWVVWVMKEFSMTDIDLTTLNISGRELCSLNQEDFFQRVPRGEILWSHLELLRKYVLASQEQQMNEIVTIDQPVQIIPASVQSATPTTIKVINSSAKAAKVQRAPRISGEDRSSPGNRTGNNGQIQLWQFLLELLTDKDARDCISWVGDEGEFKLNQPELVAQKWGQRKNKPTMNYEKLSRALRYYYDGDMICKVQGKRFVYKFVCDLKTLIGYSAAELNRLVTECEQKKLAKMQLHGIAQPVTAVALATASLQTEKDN
# Summary of the method: as §1
# [4] = target: T4, ERG (Homo sapiens, UniProt P11308 1-479); conditions: protein: recombinant; tags: N-terminal GST; dsDNA, one strand shown
# T4 sequence: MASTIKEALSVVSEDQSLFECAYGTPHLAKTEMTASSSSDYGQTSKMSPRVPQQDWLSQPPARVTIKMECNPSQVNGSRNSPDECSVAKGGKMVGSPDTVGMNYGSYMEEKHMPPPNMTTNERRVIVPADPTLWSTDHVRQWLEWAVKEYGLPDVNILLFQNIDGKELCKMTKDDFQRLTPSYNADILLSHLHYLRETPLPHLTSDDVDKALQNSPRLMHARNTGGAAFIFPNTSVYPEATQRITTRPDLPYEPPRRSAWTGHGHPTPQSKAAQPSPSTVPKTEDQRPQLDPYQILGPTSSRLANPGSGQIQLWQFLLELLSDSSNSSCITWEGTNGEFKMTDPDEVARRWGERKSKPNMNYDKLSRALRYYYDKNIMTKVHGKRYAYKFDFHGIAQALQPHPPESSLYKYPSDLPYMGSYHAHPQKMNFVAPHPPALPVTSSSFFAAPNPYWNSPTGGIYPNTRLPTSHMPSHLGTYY
# Summary of the method: as §1
# [5] = target: ELF1 (Homo sapiens, UniProt P32519 1-619); conditions: protein: recombinant; tags: N-terminal GST; dsDNA, one strand shown
# Sequence of ELF1 (P32519 whole entry): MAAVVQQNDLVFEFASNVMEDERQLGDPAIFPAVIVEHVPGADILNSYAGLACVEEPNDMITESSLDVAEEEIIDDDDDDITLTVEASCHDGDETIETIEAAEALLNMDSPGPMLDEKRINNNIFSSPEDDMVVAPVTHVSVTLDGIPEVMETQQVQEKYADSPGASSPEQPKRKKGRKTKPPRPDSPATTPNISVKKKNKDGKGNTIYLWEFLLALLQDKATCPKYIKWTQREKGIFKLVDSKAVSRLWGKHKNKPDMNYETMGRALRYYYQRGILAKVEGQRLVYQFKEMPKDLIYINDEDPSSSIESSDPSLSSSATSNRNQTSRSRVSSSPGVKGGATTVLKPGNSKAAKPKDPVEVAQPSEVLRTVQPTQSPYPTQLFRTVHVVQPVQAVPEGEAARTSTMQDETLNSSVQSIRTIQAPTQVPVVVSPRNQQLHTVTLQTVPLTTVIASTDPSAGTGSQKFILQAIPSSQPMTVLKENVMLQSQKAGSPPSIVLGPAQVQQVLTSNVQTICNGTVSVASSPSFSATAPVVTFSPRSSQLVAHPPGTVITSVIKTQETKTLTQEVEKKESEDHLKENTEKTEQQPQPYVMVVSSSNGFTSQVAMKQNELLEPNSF
# Summary of the method: as §1
# [6] = target: T5, EHF (Homo sapiens, UniProt Q9NZC4 1-300); conditions: protein: recombinant; tags: N-terminal GST; dsDNA, one strand shown
# T5 sequence: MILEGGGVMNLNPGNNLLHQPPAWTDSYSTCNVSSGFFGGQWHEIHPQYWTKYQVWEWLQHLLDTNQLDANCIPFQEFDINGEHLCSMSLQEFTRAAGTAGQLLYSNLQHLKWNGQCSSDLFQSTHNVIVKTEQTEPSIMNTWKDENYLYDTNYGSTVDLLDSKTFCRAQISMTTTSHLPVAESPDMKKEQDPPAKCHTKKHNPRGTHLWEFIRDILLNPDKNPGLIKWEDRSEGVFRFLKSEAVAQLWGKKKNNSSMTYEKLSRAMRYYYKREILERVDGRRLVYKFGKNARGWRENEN
# Summary of the method: as §1
# [7] = target: SPI1 (Homo sapiens, UniProt P17947 1-270); conditions: protein: recombinant; tags: N-terminal GST; dsDNA, one strand shown
# Summary of the method: as §1
# [8] = target: SPIB (Homo sapiens, UniProt Q01892 1-262); conditions: protein: recombinant; tags: N-terminal GST; dsDNA, one strand shown
# Sequence of SPIB (Q01892 whole entry): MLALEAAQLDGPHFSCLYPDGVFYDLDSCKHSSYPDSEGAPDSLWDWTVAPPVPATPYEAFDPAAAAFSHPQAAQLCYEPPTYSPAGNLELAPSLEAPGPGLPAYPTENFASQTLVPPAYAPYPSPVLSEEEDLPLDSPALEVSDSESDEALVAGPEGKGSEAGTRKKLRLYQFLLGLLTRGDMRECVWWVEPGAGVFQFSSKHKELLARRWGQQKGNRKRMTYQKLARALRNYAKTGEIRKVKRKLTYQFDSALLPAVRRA
# Summary of the method: as §1
# [9] = target: T6, ELK3 (Homo sapiens, UniProt P41970 1-407); conditions: protein: recombinant; tags: N-terminal GST; dsDNA, one strand shown
# T6 sequence: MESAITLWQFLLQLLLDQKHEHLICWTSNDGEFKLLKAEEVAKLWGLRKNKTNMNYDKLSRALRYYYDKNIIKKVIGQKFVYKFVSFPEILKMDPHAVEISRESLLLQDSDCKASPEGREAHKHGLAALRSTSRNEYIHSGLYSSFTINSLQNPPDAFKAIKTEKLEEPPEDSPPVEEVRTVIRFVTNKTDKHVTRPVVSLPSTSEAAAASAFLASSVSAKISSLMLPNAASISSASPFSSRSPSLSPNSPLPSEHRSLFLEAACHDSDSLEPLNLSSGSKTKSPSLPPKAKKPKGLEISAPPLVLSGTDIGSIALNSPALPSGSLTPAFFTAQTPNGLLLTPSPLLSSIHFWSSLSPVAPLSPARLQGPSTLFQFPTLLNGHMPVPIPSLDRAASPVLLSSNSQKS
# Summary of the method: as §1
# [10] = target: T7, FEV (Homo sapiens, UniProt Q99581 1-238); conditions: protein: recombinant; tags: N-terminal GST; dsDNA, one strand shown
# T7 sequence: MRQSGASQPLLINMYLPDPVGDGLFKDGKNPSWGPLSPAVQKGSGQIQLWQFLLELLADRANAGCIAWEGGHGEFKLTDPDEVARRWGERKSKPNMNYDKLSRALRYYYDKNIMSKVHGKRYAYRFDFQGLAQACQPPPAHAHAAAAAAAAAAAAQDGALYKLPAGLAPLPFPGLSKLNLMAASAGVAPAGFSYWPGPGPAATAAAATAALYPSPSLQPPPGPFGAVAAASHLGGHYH
# Summary of the method: as §1
# [11] = target: ETV5 (Homo sapiens, UniProt P41161 1-510); conditions: protein: recombinant; tags: N-terminal GST; dsDNA, one strand shown
# Sequence of ETV5 (P41161 whole entry): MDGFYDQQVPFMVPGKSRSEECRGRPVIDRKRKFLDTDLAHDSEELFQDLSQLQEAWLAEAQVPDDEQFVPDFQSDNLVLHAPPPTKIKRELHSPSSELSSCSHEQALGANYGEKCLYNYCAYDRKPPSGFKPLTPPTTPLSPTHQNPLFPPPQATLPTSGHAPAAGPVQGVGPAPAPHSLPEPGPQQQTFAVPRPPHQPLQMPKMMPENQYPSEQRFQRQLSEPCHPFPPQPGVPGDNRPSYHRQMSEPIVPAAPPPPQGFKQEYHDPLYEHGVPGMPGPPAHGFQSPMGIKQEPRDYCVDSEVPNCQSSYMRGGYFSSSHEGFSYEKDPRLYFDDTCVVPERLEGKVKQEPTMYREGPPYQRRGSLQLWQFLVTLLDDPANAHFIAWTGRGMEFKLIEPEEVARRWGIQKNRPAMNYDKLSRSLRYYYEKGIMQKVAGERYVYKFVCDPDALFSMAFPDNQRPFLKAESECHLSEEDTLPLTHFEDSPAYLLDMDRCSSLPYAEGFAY
# Summary of the method: as §1
# [12] = target: HSF1 (Homo sapiens, UniProt Q00613 1-529); conditions: protein: recombinant; tags: N-terminal GST; chain copies: 3; dsDNA, one strand shown
# Sequence of HSF1 (Q00613 whole entry): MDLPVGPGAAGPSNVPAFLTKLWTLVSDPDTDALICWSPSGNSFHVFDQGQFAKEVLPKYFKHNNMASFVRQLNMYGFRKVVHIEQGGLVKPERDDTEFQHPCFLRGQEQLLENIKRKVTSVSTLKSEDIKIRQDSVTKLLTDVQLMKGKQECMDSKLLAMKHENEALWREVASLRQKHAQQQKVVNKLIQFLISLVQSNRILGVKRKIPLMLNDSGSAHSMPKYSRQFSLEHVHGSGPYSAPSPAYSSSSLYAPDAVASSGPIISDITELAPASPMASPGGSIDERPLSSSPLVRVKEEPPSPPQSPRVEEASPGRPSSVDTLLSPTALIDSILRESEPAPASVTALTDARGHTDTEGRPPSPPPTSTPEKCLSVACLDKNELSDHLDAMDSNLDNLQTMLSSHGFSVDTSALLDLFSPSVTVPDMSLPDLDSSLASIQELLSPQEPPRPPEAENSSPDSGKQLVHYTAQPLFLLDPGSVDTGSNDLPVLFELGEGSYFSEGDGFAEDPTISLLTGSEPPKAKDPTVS
# Summary of the method: as §1
# [13] = target: T8, SPIC (Homo sapiens, UniProt Q8N5J4 1-248); conditions: protein: recombinant; tags: N-terminal GST; dsDNA, one strand shown
# T8 sequence: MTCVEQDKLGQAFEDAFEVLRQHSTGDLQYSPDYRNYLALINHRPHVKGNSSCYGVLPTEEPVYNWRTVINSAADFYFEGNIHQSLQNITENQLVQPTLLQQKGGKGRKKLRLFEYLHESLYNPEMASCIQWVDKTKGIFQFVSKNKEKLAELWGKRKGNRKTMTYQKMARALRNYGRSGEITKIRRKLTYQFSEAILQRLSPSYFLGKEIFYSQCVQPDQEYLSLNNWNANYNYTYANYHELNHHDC
# Summary of the method: as §1
# [14] = target: ELF4 (Homo sapiens, UniProt Q99607 1-663); conditions: protein: recombinant; tags: N-terminal GST; dsDNA, one strand shown
# Sequence of ELF4 (Q99607 whole entry): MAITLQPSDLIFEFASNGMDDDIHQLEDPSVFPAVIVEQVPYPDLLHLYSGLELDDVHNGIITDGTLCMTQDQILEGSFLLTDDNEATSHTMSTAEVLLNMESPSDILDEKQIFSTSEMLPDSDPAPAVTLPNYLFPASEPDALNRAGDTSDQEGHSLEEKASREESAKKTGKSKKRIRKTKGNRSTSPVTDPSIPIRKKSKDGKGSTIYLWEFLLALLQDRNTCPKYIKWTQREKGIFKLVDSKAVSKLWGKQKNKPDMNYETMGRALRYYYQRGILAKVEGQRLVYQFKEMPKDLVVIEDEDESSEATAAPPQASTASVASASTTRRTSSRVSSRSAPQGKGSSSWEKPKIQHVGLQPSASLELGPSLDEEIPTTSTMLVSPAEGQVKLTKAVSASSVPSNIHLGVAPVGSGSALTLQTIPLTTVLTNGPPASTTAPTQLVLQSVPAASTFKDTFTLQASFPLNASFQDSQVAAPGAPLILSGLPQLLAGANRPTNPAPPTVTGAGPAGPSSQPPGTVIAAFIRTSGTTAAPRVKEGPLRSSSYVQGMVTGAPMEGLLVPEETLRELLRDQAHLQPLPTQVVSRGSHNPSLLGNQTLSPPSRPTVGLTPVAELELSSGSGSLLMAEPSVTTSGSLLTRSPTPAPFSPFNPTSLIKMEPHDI
# Summary of the method: as §1
# [15] = target: T9, ELK4 (Homo sapiens, UniProt P28324-2 1-405); conditions: protein: recombinant; tags: N-terminal GST; dsDNA, one strand shown
# T9 sequence: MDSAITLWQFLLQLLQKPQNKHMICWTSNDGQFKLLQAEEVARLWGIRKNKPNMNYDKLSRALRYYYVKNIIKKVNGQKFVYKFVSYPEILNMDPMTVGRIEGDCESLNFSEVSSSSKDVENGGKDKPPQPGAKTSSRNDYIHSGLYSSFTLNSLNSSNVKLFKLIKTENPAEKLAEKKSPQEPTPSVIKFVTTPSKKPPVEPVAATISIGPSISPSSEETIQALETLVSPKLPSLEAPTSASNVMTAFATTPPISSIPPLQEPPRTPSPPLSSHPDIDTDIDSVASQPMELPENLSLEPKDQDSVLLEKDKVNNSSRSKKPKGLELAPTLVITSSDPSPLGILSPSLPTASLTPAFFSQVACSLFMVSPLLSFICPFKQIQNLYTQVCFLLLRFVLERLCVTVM
# Summary of the method: as §1
# [16] = target: T10, ETV2 (Homo sapiens, UniProt O00321 1-342); conditions: protein: recombinant; tags: N-terminal GST; dsDNA, one strand shown
# T10 sequence: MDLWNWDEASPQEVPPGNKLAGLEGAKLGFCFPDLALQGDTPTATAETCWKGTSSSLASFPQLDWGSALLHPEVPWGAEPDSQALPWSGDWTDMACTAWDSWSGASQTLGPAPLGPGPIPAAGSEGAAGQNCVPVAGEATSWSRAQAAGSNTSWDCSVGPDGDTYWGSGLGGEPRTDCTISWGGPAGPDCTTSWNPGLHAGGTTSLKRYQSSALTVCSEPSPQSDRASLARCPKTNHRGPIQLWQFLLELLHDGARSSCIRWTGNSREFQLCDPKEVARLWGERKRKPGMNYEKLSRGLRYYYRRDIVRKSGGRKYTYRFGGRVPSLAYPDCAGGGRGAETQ
# Summary of the method: as §1
# [17] = target: T11, ELF3 (Homo sapiens, UniProt P78545 1-371); conditions: protein: recombinant; tags: N-terminal GST; dsDNA, one strand shown
# T11 sequence: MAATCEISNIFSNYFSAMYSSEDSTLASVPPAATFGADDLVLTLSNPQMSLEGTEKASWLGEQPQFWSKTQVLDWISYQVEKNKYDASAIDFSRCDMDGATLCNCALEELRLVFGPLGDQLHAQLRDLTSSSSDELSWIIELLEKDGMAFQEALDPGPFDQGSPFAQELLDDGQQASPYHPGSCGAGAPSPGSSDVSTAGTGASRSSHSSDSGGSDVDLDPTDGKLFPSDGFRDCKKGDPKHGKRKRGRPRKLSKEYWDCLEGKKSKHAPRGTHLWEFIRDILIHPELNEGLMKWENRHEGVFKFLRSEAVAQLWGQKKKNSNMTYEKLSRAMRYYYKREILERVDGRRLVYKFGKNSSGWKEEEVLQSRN
# Summary of the method: as §1
# [18] = target: CRX (Homo sapiens, UniProt O43186 1-299); conditions: protein: recombinant; tags: N-terminal GST; dsDNA, one strand shown
# Sequence of CRX (O43186 whole entry): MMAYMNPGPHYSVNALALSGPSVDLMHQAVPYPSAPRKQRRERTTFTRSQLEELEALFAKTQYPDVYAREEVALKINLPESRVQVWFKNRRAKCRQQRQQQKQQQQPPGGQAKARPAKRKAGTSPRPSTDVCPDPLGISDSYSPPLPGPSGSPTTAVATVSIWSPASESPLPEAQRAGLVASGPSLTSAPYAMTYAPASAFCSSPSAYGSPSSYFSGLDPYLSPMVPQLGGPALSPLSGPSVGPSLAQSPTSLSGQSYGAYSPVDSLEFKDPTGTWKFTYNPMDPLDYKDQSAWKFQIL
# Summary of the method: as §1
# [19] = target: ETV1 (Homo sapiens, UniProt P50549 1-477); conditions: protein: recombinant; tags: N-terminal GST; dsDNA, one strand shown
# Sequence of ETV1 (P50549 whole entry): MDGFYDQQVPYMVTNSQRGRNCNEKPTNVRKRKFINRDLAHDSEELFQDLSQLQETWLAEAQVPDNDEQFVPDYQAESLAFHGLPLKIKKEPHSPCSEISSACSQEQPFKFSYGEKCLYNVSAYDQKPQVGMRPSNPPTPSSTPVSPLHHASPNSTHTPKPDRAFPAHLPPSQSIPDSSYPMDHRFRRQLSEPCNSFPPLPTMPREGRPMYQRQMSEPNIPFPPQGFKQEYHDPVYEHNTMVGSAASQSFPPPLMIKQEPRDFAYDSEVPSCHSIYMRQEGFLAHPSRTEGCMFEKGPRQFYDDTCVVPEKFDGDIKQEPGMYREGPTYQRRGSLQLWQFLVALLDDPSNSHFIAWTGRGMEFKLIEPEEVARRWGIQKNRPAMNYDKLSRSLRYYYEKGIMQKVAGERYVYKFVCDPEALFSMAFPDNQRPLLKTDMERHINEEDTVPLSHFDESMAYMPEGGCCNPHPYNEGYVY
# Summary of the method: as §1
sequence,measurement,setting,value
TTTTCC,binding signal,[1],"1.9 fold enrichment (6-mer frequency, TF over GST control)"
same,binding signal,[2],"1.68 fold enrichment (6-mer frequency, TF over GST control)"
same,binding signal,[3],"1.71 fold enrichment (6-mer frequency, TF over GST control)"
same,binding signal,[4],"1.76 fold enrichment (6-mer frequency, TF over GST control)"
same,binding signal,[5],"1.6 fold enrichment (6-mer frequency, TF over GST control)"
same,binding signal,[6],"1.76 fold enrichment (6-mer frequency, TF over GST control)"
same,binding signal,[7],"1.75 fold enrichment (6-mer frequency, TF over GST control)"
same,binding signal,[8],"1.79 fold enrichment (6-mer frequency, TF over GST control)"
same,binding signal,[9],"1.82 fold enrichment (6-mer frequency, TF over GST control)"
same,binding signal,[10],"1.74 fold enrichment (6-mer frequency, TF over GST control)"
same,binding signal,[11],"1.92 fold enrichment (6-mer frequency, TF over GST control)"
same,binding signal,[12],"1.73 fold enrichment (6-mer frequency, TF over GST control)"
same,binding signal,[13],"1.72 fold enrichment (6-mer frequency, TF over GST control)"
same,binding signal,[14],"1.84 fold enrichment (6-mer frequency, TF over GST control)"
same,binding signal,[15],"1.62 fold enrichment (6-mer frequency, TF over GST control)"
same,binding signal,[16],"1.88 fold enrichment (6-mer frequency, TF over GST control)"
same,binding signal,[17],"1.89 fold enrichment (6-mer frequency, TF over GST control)"
same,binding signal,[18],"1.44 fold enrichment (6-mer frequency, TF over GST control)"
same,binding signal,[19],"1.65 fold enrichment (6-mer frequency, TF over GST control)"
